Laboratory results as given in article PMC12864922, “TDP-43 directly inhibits mRNA accumulation in neurites through modulation of mRNA stability”.
Whole data set: some 9,900 sequences, median “r (bound/input frequency ratio)” near 0.7, cut for the highest 2% near 6.5. This is one part of a sample in which the highest values are shown more often than they occur.

B1: ENSMUSG00000031028.174|Tub|17:22 (ssRNA)
RNA: GGGAGUUCUACAGUCCGACGAUCGCUUCGAUAUCCGCAUGCUAAGAGGUAGCGGACCUCACACACGUUCACCAACAGCAAUGCUGAUCCCUGAGUAUAGGGCACAUGUCUCUUGGUUACCUCACUGGUUAAUGGCAGAGUUGAGAACCUCAAAUUCUUUUGUUCCUACUGUUGCCCAGAAACUAGACUCUCUGACCUGCUAGGGUCUAUUCUGCAUGUCCUUUCUCUUCCCAGUUCCAGAGAUGAAACCCCUCCGAGUUAAUGUAUAAGGUUGGAAACCUUUCAGUAGGGAAUCAGGCAGUUCCUCUUGCGGUCGCACUAGUGUGGAAUUCUCGGGUGUCAAGG
B2: ENSMUSG00000029028.255|Lrrc47 (ssRNA)
RNA: GGGAGUUCUACAGUCCGACGAUCGCUUCGAUAUCCGCAUGCUAGCUCACAGGUCCCUUUGAGUGGCUGUGGCAAGUACUCACCUACUAAGUGUUUAGGGUGGAGCUAUCCUGUGCUCACCCUGUCUCCCCCCAGUUCCUGCUGUUCCCUCCAGCCCAGCCCAGCCCAGGUGUGAGAUUCAUUGAGAUUUUUGAAACUGUUUUUACAGAUUCAAGCAGAACGCCUCUUUGUUCUAAUAAAAACCCUUGGUAACGACAUCUCUGCAUCAGCAGCCUUAGCACAUGCGUCUCCCAGGACAGUGUUGCUCUUGCGGUCGCACUAGUGUGGAAUUCUCGGGUGUCAAGG
B3: ENSMUSG00000029636.271|Wasf3|45:50 (ssRNA)
RNA: GGGAGUUCUACAGUCCGACGAUCGCUUCGAUAUCCGCAUGCUAAGUGAAAGCCCAUGUGCAAGCCCCUCCCUACGCCCUGCUUUGGCCACACACUGAGUGCUCUGUGCUGCGCCAUGGCCAUCCUGGAGCCUGCGCACACGUGGCCGCUGCUGUGACUCGCUGUCCUUGGUAAUUGGUGAGAGGCUUUUUCUUUCUUUCUCAGUUCUGCUUUUCCACACUGAGACCCACCAUGUUGACAUCAUCCUCGCGACGUUGACAUUUGAGCCUUUUGUUCUGUCUCCCAUGUGCCCUGUAGAACCCAGCUCUUGCGGUCGCACUAGUGUGGAAUUCUCGGGUGUCAAGG
B4: ENSMUSG00000022095.269|Fam160b2 (ssRNA)
RNA: GGGAGUUCUACAGUCCGACGAUCGCUUCGAUAUCCGCAUGCUAAGAGAGAGAGCGAGCUAUGAAUGAAUGUGAGUGUGUGUGUGUGUGUGUGUGAGAGAGAGAGAGAGAGAGAGAGAGCUGUGAGUACACAUGGGUGCUGGUGUGGGACAGGAGCAGAUCUUGGUGGAGUGGGUCUACACUUGAGAUUUGUACUCGUUUGAGAGGCUGGGCAAUACUCAAUGCACUUUGGCAUUUGCAUGGUGUCUUCACAACAGCACAGCAAUAAACAUUGUGAUUGUGUGGACAUGCUGACUCUCCCCAGUCUCUUGCGGUCGCACUAGUGUGGAAUUCUCGGGUGUCAAGG
B5: ENSMUSG00000022095.273|Fam160b2 (ssRNA)
RNA: GGGAGUUCUACAGUCCGACGAUCGCUUCGAUAUCCGCAUGCUAAUGUGAGUGUGUGUGUGUGUGUGUGUGAGAGAGAGAGAGAGAGAGAGAGAGCUGUGAGUACACAUGGGUGCUGGUGUGGGACAGGAGCAGAUCUUGGUGGAGUGGGUCUACACUUGAGAUUUGUACUCGUUUGAGAGGCUGGGCAAUACUCAAUGCACUUUGGCAUUUGCAUGGUGUCUUCACAACAGCACAGCAAUAAACAUUGUGAUUGUGUGGACAUGCUGACUCUCCCCAGUCUGCUUUUCUUUUCCCCAAGCUUUCUCUUGCGGUCGCACUAGUGUGGAAUUCUCGGGUGUCAAGG
B6: ENSMUSG00000022095.268|Fam160b2 (ssRNA)
RNA: GGGAGUUCUACAGUCCGACGAUCGCUUCGAUAUCCGCAUGCUAAGAGAGAGAGAGAGAGCGAGCUAUGAAUGAAUGUGAGUGUGUGUGUGUGUGUGUGUGAGAGAGAGAGAGAGAGAGAGAGAGCUGUGAGUACACAUGGGUGCUGGUGUGGGACAGGAGCAGAUCUUGGUGGAGUGGGUCUACACUUGAGAUUUGUACUCGUUUGAGAGGCUGGGCAAUACUCAAUGCACUUUGGCAUUUGCAUGGUGUCUUCACAACAGCACAGCAAUAAACAUUGUGAUUGUGUGGACAUGCUGACUCUCCUCUUGCGGUCGCACUAGUGUGGAAUUCUCGGGUGUCAAGG
B7: ENSMUSG00000022095.272|Fam160b2|13:33;80:84;216:221 (ssRNA)
RNA: GGGAGUUCUACAGUCCGACGAUCGCUUCGAUAUCCGCAUGCUAGAAUGAAUGUGACACACACACACACACACACACAGAGAGAGAGAGAGAGAGAGAGAGCUGUGAGUACACAUGGGUGCUGCACACGGACAGGAGCAGAUCUUGGUGGAGUGGGUCUACACUUGAGAUUUGUACUCGUUUGAGAGGCUGGGCAAUACUCAAUGCACUUUGGCAUUUGCAUGGUGUCUUCACAACAGCACAGCAAUAAACAUUGUGAUACACACGACAUGCUGACUCUCCCCAGUCUGCUUUUCUUUUCCCCACUCUUGCGGUCGCACUAGUGUGGAAUUCUCGGGUGUCAAGG
B8: ENSMUSG00000022095.271|Fam160b2 (ssRNA)
RNA: GGGAGUUCUACAGUCCGACGAUCGCUUCGAUAUCCGCAUGCUAAGCUAUGAAUGAAUGUGAGUGUGUGUGUGUGUGUGUGUGAGAGAGAGAGAGAGAGAGAGAGAGCUGUGAGUACACAUGGGUGCUGGUGUGGGACAGGAGCAGAUCUUGGUGGAGUGGGUCUACACUUGAGAUUUGUACUCGUUUGAGAGGCUGGGCAAUACUCAAUGCACUUUGGCAUUUGCAUGGUGUCUUCACAACAGCACAGCAAUAAACAUUGUGAUUGUGUGGACAUGCUGACUCUCCCCAGUCUGCUUUUCUUUCUCUUGCGGUCGCACUAGUGUGGAAUUCUCGGGUGUCAAGG
B9: ENSMUSG00000022095.269|Fam160b2|31:51;98:102;234:239 (ssRNA)
RNA: GGGAGUUCUACAGUCCGACGAUCGCUUCGAUAUCCGCAUGCUAAGAGAGAGAGCGAGCUAUGAAUGAAUGUGACACACACACACACACACACACAGAGAGAGAGAGAGAGAGAGAGAGCUGUGAGUACACAUGGGUGCUGCACACGGACAGGAGCAGAUCUUGGUGGAGUGGGUCUACACUUGAGAUUUGUACUCGUUUGAGAGGCUGGGCAAUACUCAAUGCACUUUGGCAUUUGCAUGGUGUCUUCACAACAGCACAGCAAUAAACAUUGUGAUACACACGACAUGCUGACUCUCCCCAGUCUCUUGCGGUCGCACUAGUGUGGAAUUCUCGGGUGUCAAGG
B10: ENSMUSG00000022095.270|Fam160b2|25:45;92:96;228:233 (ssRNA)
RNA: GGGAGUUCUACAGUCCGACGAUCGCUUCGAUAUCCGCAUGCUAAGAGCGAGCUAUGAAUGAAUGUGACACACACACACACACACACACAGAGAGAGAGAGAGAGAGAGAGAGCUGUGAGUACACAUGGGUGCUGCACACGGACAGGAGCAGAUCUUGGUGGAGUGGGUCUACACUUGAGAUUUGUACUCGUUUGAGAGGCUGGGCAAUACUCAAUGCACUUUGGCAUUUGCAUGGUGUCUUCACAACAGCACAGCAAUAAACAUUGUGAUACACACGACAUGCUGACUCUCCCCAGUCUGCUUCUCUUGCGGUCGCACUAGUGUGGAAUUCUCGGGUGUCAAGG
B11: ENSMUSG00000022095.271|Fam160b2|19:39;86:90;222:227 (ssRNA)
RNA: GGGAGUUCUACAGUCCGACGAUCGCUUCGAUAUCCGCAUGCUAAGCUAUGAAUGAAUGUGACACACACACACACACACACACAGAGAGAGAGAGAGAGAGAGAGAGCUGUGAGUACACAUGGGUGCUGCACACGGACAGGAGCAGAUCUUGGUGGAGUGGGUCUACACUUGAGAUUUGUACUCGUUUGAGAGGCUGGGCAAUACUCAAUGCACUUUGGCAUUUGCAUGGUGUCUUCACAACAGCACAGCAAUAAACAUUGUGAUACACACGACAUGCUGACUCUCCCCAGUCUGCUUUUCUUUCUCUUGCGGUCGCACUAGUGUGGAAUUCUCGGGUGUCAAGG
B12: ENSMUSG00000022095.272|Fam160b2 (ssRNA)
RNA: GGGAGUUCUACAGUCCGACGAUCGCUUCGAUAUCCGCAUGCUAGAAUGAAUGUGAGUGUGUGUGUGUGUGUGUGUGAGAGAGAGAGAGAGAGAGAGAGAGCUGUGAGUACACAUGGGUGCUGGUGUGGGACAGGAGCAGAUCUUGGUGGAGUGGGUCUACACUUGAGAUUUGUACUCGUUUGAGAGGCUGGGCAAUACUCAAUGCACUUUGGCAUUUGCAUGGUGUCUUCACAACAGCACAGCAAUAAACAUUGUGAUUGUGUGGACAUGCUGACUCUCCCCAGUCUGCUUUUCUUUUCCCCACUCUUGCGGUCGCACUAGUGUGGAAUUCUCGGGUGUCAAGG
B13: ENSMUSG00000022095.270|Fam160b2 (ssRNA)
RNA: GGGAGUUCUACAGUCCGACGAUCGCUUCGAUAUCCGCAUGCUAAGAGCGAGCUAUGAAUGAAUGUGAGUGUGUGUGUGUGUGUGUGUGAGAGAGAGAGAGAGAGAGAGAGAGCUGUGAGUACACAUGGGUGCUGGUGUGGGACAGGAGCAGAUCUUGGUGGAGUGGGUCUACACUUGAGAUUUGUACUCGUUUGAGAGGCUGGGCAAUACUCAAUGCACUUUGGCAUUUGCAUGGUGUCUUCACAACAGCACAGCAAUAAACAUUGUGAUUGUGUGGACAUGCUGACUCUCCCCAGUCUGCUUCUCUUGCGGUCGCACUAGUGUGGAAUUCUCGGGUGUCAAGG
B14: ENSMUSG00000022095.268|Fam160b2|37:57;104:108;240:245 (ssRNA)
RNA: GGGAGUUCUACAGUCCGACGAUCGCUUCGAUAUCCGCAUGCUAAGAGAGAGAGAGAGAGCGAGCUAUGAAUGAAUGUGACACACACACACACACACACACAGAGAGAGAGAGAGAGAGAGAGAGCUGUGAGUACACAUGGGUGCUGCACACGGACAGGAGCAGAUCUUGGUGGAGUGGGUCUACACUUGAGAUUUGUACUCGUUUGAGAGGCUGGGCAAUACUCAAUGCACUUUGGCAUUUGCAUGGUGUCUUCACAACAGCACAGCAAUAAACAUUGUGAUACACACGACAUGCUGACUCUCCUCUUGCGGUCGCACUAGUGUGGAAUUCUCGGGUGUCAAGG
B15: ENSMUSG00000022095.266|Fam160b2|1:10;49:69;116:120;252:257 (ssRNA)
RNA: GGGAGUUCUACAGUCCGACGAUCGCUUCGAUAUCCGCAUGCUAACACACACACAGAGAGAGAGAGAGAGAGCGAGCUAUGAAUGAAUGUGACACACACACACACACACACACAGAGAGAGAGAGAGAGAGAGAGAGCUGUGAGUACACAUGGGUGCUGCACACGGACAGGAGCAGAUCUUGGUGGAGUGGGUCUACACUUGAGAUUUGUACUCGUUUGAGAGGCUGGGCAAUACUCAAUGCACUUUGGCAUUUGCAUGGUGUCUUCACAACAGCACAGCAAUAAACAUUGUGAUACACACGACCUCUUGCGGUCGCACUAGUGUGGAAUUCUCGGGUGUCAAGG

Each binder was assayed against TDP-43 (Homo sapiens, UniProt Q13148 1-414) (assay: RNA Bind-n-Seq with designed 260-mer pool; 25 mM Tris-HCl, 150 mM KCl, 3 mM MgCl2, BSA (printed 500 mg/mL), 20 units/mL SUPERase IN; pH not stated; 500 nM RNA pool, 1 h, 4 C; TDP-43 5, 50, 500 nM; high values mean tight binding). Conditions: protein: recombinant; tags: SBP (GST cleaved off with PreScission; pGEX-GST-SBP).
Method in brief: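 Recombinant SBP-tagged TDP-43 at 5, 50 or 500 nM was captured on streptavidin beads, then incubated 1 h at 4 °C with 500 nM of an in vitro-transcribed 260-nt 3′ UTR oligo pool in 25 mM Tris-HCl, 150 mM KCl, 3 mM MgCl2, BSA and SUPERase IN. Bound RNA was washed, eluted with biotin, reverse transcribed, PCR-amplified and sequenced. Binding is R, each oligo's mapped-read-normalized abundance in the bound sample divided by its abundance in input. Duplicates used two independent protein batches.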

Sequence of TDP-43 (Q13148 whole entry): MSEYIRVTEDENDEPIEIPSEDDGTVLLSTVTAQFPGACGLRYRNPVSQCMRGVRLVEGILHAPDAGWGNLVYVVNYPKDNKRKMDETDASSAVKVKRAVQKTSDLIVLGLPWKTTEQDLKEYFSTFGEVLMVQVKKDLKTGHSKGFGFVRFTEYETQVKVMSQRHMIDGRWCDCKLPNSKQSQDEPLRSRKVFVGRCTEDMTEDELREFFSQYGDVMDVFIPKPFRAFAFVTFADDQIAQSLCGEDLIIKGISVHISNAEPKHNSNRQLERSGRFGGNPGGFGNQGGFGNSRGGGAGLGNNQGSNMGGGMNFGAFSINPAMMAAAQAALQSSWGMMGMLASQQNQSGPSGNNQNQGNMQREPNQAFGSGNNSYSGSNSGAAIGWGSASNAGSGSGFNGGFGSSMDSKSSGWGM

Binder	binding signal
B1	0.553 R (bound/input frequency ratio)
B2	0.69 R (bound/input frequency ratio)
B3	0.821 R (bound/input frequency ratio)
B4	7.25 R (bound/input frequency ratio)
B5	5.83 R (bound/input frequency ratio)
B6	6.67 R (bound/input frequency ratio)
B7	4.46 R (bound/input frequency ratio)
B8	7.64 R (bound/input frequency ratio)
B9	4.63 R (bound/input frequency ratio)
B10	4.7 R (bound/input frequency ratio)
B11	4.21 R (bound/input frequency ratio)
B12	5.79 R (bound/input frequency ratio)
B13	7.19 R (bound/input frequency ratio)
B14	6.08 R (bound/input frequency ratio)
B15	4.83 R (bound/input frequency ratio)
